Screening data (PubChem)
HDAC3 inh: inhibitors of human histone deacetylase 3; O15379; recombinant HDAC3, fluorogenic peptide/trypsin coupled, fluorescence; inhibition, % at 8.3 µM; hit rate 0.15% among 320,000; in the data active = inhibition above about 26%, passing the limit was not always enough; inconclusive = no clear call, values can overlap the other calls
APOBEC3G inh: APOBEC3G (human) deaminase inhibition; inhibition, % at 20 µM; AID 493012; hit rate 0.28% among 330,000; Q9HC16; recombinant A3G, ssDNA deamination FAM/TAMRA fluorescence;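 active = inhibition of at least 40% at 20 µM, with no more than 30% in the related APOBEC3A deaminase screen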;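 also: plate controls were DMSO wells with A3G for no effect and wells lacking A3G enzyme for full effect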
Target sequence (Q9HC16 whole entry, looked up): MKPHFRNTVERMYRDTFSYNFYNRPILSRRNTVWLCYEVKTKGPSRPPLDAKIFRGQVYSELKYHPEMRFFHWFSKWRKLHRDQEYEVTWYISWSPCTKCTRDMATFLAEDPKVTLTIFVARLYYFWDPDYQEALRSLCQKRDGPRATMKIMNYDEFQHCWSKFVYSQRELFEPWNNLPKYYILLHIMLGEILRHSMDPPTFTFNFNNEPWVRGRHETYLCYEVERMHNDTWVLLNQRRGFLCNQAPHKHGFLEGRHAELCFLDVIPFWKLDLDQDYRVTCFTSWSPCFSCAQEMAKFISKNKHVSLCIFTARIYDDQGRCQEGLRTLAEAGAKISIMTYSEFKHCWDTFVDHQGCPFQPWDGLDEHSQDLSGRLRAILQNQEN
A3A deaminase: blocks human APOBEC3A ssDNA deamination | P31941 | recombinant A3A, FAM/TAMRA ssDNA deamination fluorescence | inhibition, % at 20 µM | hit rate 0.41% among 330,000;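 active = at least 40% inhibition at 20 µM here, with at most 30% in a related deaminase screen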;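 also: plate controls were A3A with DMSO for no effect and wells lacking A3A enzyme for full effect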
Target sequence (P31941 whole entry, looked up): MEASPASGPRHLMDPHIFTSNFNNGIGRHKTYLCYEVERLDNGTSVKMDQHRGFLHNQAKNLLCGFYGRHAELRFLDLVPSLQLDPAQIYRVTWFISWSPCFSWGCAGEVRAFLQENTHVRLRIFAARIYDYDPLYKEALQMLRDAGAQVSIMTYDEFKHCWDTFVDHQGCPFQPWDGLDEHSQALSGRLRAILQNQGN
LANA-H2A inh: blocks KSHV LANA binding to histone H2A/H2B | Q9QR71 | cell-free LANA-H2A/H2B peptide, fluorescence polarization | inhibition, % (no concentration beside the values) | hit rate 0.6% among 320,000; in the data active = inhibition mostly above about 10%, no sharp cut-off; inactive = mostly below about 6.7%
APOBEC3G confirm: APOBEC3G (human) deaminase inhibition, confirmed; AID 493152; shares compounds with APOBEC3G inh; hit rate 72% among 890; recombinant A3G ssDNA deaminase, UDG/FAM-TAMRA fluorescence; inhibition, % at 20 µM;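 active = inhibition reaching a set limit in any replicate at 20 µM, the limit being 80% of the first screen's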
UDG ctr A3G: counter-screen for APOBEC3G inhibitors: E. coli UDG; UDG counterscreen, FAM/TAMRA oligo fluorescence; inhibition, % at 20 µM; shares compounds with APOBEC3G inh; 710 tested, under 10 active; AID 504715;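 active = compounds giving 40% or more inhibition at 20 µM in any one of the three replicates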;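 also: plate controls were DMSO wells with UDG and oligo for no effect and DMSO wells lacking both for full effect; inhibitors lower the FAM signal released by uracil excision and alkaline cleavage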
Active calls of the source: *. An excerpt weighted towards active compounds, which were near 1.4% of everything screened.

How did CC(C)(C)c1ccc(C(=O)NC(=S)NNC(=O)COc2ccccc2)cc1 do in these assays?
HDAC3 inh: 7; APOBEC3G inh: -5; A3A deaminase: -3; LANA-H2A inh: -6

How did COC(=O)c1ccc(N2CCN(c3ccccc3)CC2)nc1 do in these assays?
HDAC3 inh: -3; APOBEC3G inh: 2; A3A deaminase: 0; LANA-H2A inh: -2

How did COc1cccc(NC(=O)CCc2nc(-c3ccccc3F)no2)c1 do in these assays?
HDAC3 inh: 2; APOBEC3G inh: -3; A3A deaminase: -1; LANA-H2A inh: 0

Results for Nc1cc(S(=O)(=O)Nc2ccccc2Cl)ccc1N1CCCCC1 ?
HDAC3 inh: -1; APOBEC3G inh: 49*; A3A deaminase: 3; LANA-H2A inh: 2; APOBEC3G confirm: 47*; UDG ctr A3G: 2

Results for Cn1nnnc1Sc1ccc(C(=O)O)cc1[N+](=O)[O-] ?
APOBEC3G inh: -4; A3A deaminase: 0; LANA-H2A inh: 4

Results for Cc1ccc(-c2csc3n[nH]c(=S)n23)cc1 ?
HDAC3 inh: 17; APOBEC3G inh: 60*; A3A deaminase: -5; LANA-H2A inh: -1; APOBEC3G confirm: 82*; UDG ctr A3G: -1

How did CCC(C)[C@H]1CNCCN1CCC12CC3CC(CC(C3)C1)C2 (stereo not given in full) do in these assays?
HDAC3 inh: -4; APOBEC3G inh: 2; A3A deaminase: 0; LANA-H2A inh: -1

How did O=C1c2ccccc2C(=O)N1CCSc1n[nH]c(=S)s1 do in these assays?
HDAC3 inh: 2; APOBEC3G inh: 54*; A3A deaminase: 1; LANA-H2A inh: -1; APOBEC3G confirm: active; UDG ctr A3G: -4

Results for Cc1ccc(S(=O)(=O)Nc2cccc(C(=O)NCc3ccc(S(N)(=O)=O)cc3)c2)cc1 ?
HDAC3 inh: 1; APOBEC3G inh: -9; A3A deaminase: -3; LANA-H2A inh: -7

What do the screens show for `Oc1cccc2cc3cccc(O)c3c(O)c12`?
HDAC3 inh: 2; APOBEC3G inh: 55*; A3A deaminase: 13; LANA-H2A inh: 2; APOBEC3G confirm: 62*; UDG ctr A3G: -2

Results for Cc1ccc(N/N=C2\CCS(=O)(=O)c3sccc32)cc1 ?
HDAC3 inh: 6; APOBEC3G inh: 45*; A3A deaminase: -6; LANA-H2A inh: 2; APOBEC3G confirm: -6; UDG ctr A3G: -4

What do the screens show for `COc1ccccc1N1CCN(C(=O)C(C)NC(=O)c2ccco2)CC1` (stereo not given)?
HDAC3 inh: 3; APOBEC3G inh: -1; A3A deaminase: -1; LANA-H2A inh: -5

Results for CCOCCCn1c(=NC(=O)c2cccnc2)c(C(=O)OCC)cc2c(=O)n3ccccc3nc21 ?
HDAC3 inh: -367; APOBEC3G inh: 65*; A3A deaminase: 10; LANA-H2A inh: 2; APOBEC3G confirm: 58*; UDG ctr A3G: 0

What do the screens show for `CCC1(C)CC(C(N)=S)CCO1` (stereo not given)?
HDAC3 inh: 2; APOBEC3G inh: 57*; A3A deaminase: 1; LANA-H2A inh: 4; APOBEC3G confirm: 45*; UDG ctr A3G: 4

Results for Cc1cccc(C)c1NC(=O)C1c2cccc[n+]2CC(=O)N1Cc1ccc2c(c1)OCO2 (stereo not given) ?
HDAC3 inh: 12; APOBEC3G inh: 3; A3A deaminase: 14; LANA-H2A inh: -4

What do the screens show for `CC(=O)NS(=O)(=O)c1ccc(NC(=O)CC23CC4CC(CC(Br)(C4)C2)C3)cc1`?
HDAC3 inh: 4; APOBEC3G inh: 0; A3A deaminase: 0; LANA-H2A inh: -6

How did CCCC(C)c1nnc(NC(=O)CCS(=O)(=O)c2ccccc2)s1 (stereo not given) do in these assays?
HDAC3 inh: 0; APOBEC3G inh: 66*; A3A deaminase: 13; LANA-H2A inh: -2; APOBEC3G confirm: 56*; UDG ctr A3G: -4

Results for Nc1ccc(C(=O)O)c(O)c1 ?
HDAC3 inh: 0; APOBEC3G inh: -4; A3A deaminase: -3; LANA-H2A inh: -5

How did CC(C)(C)n1nnnc1C(c1cccnc1)N(Cc1ccccc1)Cc1ccco1 (stereo not given) do in these assays?
HDAC3 inh: 1; APOBEC3G inh: 41*; A3A deaminase: 1; LANA-H2A inh: 5; APOBEC3G confirm: 1

Results for Cc1nc(Cl)c(C#N)cc1-c1ccccc1 ?
HDAC3 inh: 0; APOBEC3G inh: -4; A3A deaminase: 1; LANA-H2A inh: 0

How did O=C(CN(Cc1ccc(F)cc1)S(=O)(=O)c1ccccc1)N1CCCCC1 do in these assays?
HDAC3 inh: -1; APOBEC3G inh: 81*; A3A deaminase: -2; LANA-H2A inh: 3; APOBEC3G confirm: -22; UDG ctr A3G: -1

Results for O=C(CC1Sc2ncnn2C1=O)Nc1ccc(Br)cc1 (stereo not given) ?
HDAC3 inh: 8; APOBEC3G inh: 41*; A3A deaminase: -1; LANA-H2A inh: 6; APOBEC3G confirm: 70*; UDG ctr A3G: -3

Results for C[C@H](CO)N1C[C@H](C)[C@@H](CN(C)C(=O)Nc2ccc3c(c2)OCO3)Oc2c(NC(=O)c3ccncc3)cccc2C1=O ?
HDAC3 inh: 1; APOBEC3G inh: -5; A3A deaminase: -1; LANA-H2A inh: -4

How did COc1cc(N=c2ssnc2Cl)c(OC)cc1Cl do in these assays?
HDAC3 inh: 1; APOBEC3G inh: 67*; A3A deaminase: 2; LANA-H2A inh: 5; APOBEC3G confirm: 82*; UDG ctr A3G: -3

What do the screens show for `CCN(CC)c1ccc(NC(=O)c2ccccn2)cc1S(=O)(=O)Nc1ccccc1OC`?
APOBEC3G inh: 56*; A3A deaminase: 3; APOBEC3G confirm: 51*; UDG ctr A3G: -3

What do the screens show for `C=CCn1c(CSc2nc3ccccc3s2)n[nH]c1=S`?
HDAC3 inh: 8; APOBEC3G inh: 45*; A3A deaminase: -3; LANA-H2A inh: -5; APOBEC3G confirm: 75*; UDG ctr A3G: -2

What do the screens show for `CCn1nc(NC(=O)C(C)C)c2cc3cccc(C)c3nc21`?
HDAC3 inh: -5; APOBEC3G inh: -8; A3A deaminase: -2; LANA-H2A inh: -2

How did COc1cccc(CN(Cc2ccco2)C(c2ccc(F)cc2)c2nnnn2C(C)(C)C)c1 (stereo not given) do in these assays?
HDAC3 inh: 6; APOBEC3G inh: 5; A3A deaminase: 5; LANA-H2A inh: 2

Results for NC(=S)N=Nc1ccc(NN=C(N)N)cc1 ?
HDAC3 inh: 1; APOBEC3G inh: 45*; A3A deaminase: 6; LANA-H2A inh: 7; APOBEC3G confirm: 46*

How did CCCCCC(O)CCc1n[nH]c(=S)n1-c1ccccc1 (stereo not given) do in these assays?
HDAC3 inh: -1; APOBEC3G inh: 41*; A3A deaminase: 0; LANA-H2A inh: -2; APOBEC3G confirm: 58*; UDG ctr A3G: -3

Results for S=c1[nH]c2cc(Br)cnc2[nH]1 ?
HDAC3 inh: 0; APOBEC3G inh: 56*; A3A deaminase: 1; LANA-H2A inh: -1; APOBEC3G confirm: 68*; UDG ctr A3G: -4
